PubChem BioAssay (NCATS)
Where “and” joins values, the source holds several entries; their conditions need not be identical. Equal entries are not always repeated. Results filed as inconclusive are left out. Unmarked numbers belong to inactive results. Calls of active or inactive are those of the source. The call rests on the fitted dose curve; in most records, active means well fitted activation curve with a large enough effect; inconclusive means small, poorly fitted or top-dose-only effect; inactive means no such curve, though single readings can be large or run the other way.
Potency means the concentration at half of the fitted maximal effect.

Each molecule was assayed against Cellular tumor antigen p53 (Homo sapiens) (UniProt P04637) (assay: Primary qHTS for small molecule compounds that upregulate eGFP-tagged delta133p53alpha (in N-terminal) cells. (AID 2060322; further: nearly all actives have a fitted effect of over 75% in size;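 on activation: cells pre-induced with doxycycline then dosed without doxycycline; series mostly up to about 56 µM; 0% = DMSO vehicle and 100% = reference activator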)). Conditions: NCI-H358 eGFP-delta133p53alpha fluorescence, 24 h; activation: hits give high values.
Sequence of Cellular tumor antigen p53 (Homo sapiens) (P04637 whole entry, looked up): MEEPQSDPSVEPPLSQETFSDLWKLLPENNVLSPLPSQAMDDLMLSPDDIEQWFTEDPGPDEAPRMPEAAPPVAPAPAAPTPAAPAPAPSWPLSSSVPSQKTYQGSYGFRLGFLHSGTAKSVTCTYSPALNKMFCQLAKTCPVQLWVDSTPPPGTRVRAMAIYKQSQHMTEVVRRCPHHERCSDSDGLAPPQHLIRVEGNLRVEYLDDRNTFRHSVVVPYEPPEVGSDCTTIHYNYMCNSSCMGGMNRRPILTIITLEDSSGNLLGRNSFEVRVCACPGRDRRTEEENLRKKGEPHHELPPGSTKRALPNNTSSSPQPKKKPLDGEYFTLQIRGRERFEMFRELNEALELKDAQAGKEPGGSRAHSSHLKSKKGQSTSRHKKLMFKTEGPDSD
Method in brief: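 NCI-H358 cells pre-induced 24 h with 10 ng/ml doxycycline for eGFP-delta133p53alpha, plated dox-free and exposed 24 h at 37C to titrated compounds. Fixed, Hoechst-stained; gated GFP peak intensity by laser scanning cytometry, normalized to DMSO (0%) and 57.5 uM 5-azacytidine (100%).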
Molecule `Cc1ccc(N=CN(C)C=Nc2ccc(C)cc2C)c(C)c1` has an activation of 13%. Work on `C1=C2CCCN[C@H]2[C@@H]2C[C@H]1[C@@H]1CCCCN1C2` yielded an activation of 1.08%. `C[N+]1(C)[C@@H]2CC[C@H]1CC(OC(=O)C(CO)c1ccccc1)C2` (some centres not stated) showed an activation of 25.4%. With `CCN1CCCC1CNC(=O)C(O)(c1ccccc1)c1ccccc1` (configuration not stated) the activation was -15.1%. In the case of `COP(=S)(OC)Oc1ccc(Sc2ccc(OP(=S)(OC)OC)cc2)cc1`, the activation was -14.2%. With `Cc1cccc(Cc2cnc[nH]2)c1C` the activation was -0.837%. `C#CCOC(C(=O)OCCN(C)C)(c1ccccc1)c1ccccc1` showed an activation of -6.21%. `C=CCC1=C(C)C(OC(=O)C2C(C=C(C)C)C2(C)C)CC1=O` (configuration not stated) was tested, and the activation was 18.6%. `O=C1CCC[C@@H]2[C@H]3CCCN4CCC[C@@H](CN12)[C@@H]34` showed an activation of 30.7%. In the case of `CCCN(CCC)CCc1c[nH]c2ccccc12`, the activation was 22%. With `Clc1ccc(COC(Cn2ccnc2)c2ccc(Cl)cc2Cl)cc1` (configuration not stated) the activation was 24.3% and 15.7%. In the case of `COc1ccc2[nH]cc(CCN(C(C)C)C(C)C)c2c1`, the activation was 23.2%. For `c1ccc2c(c1)sc1ccccc12`, the activation was -5.02%. Work on `COc1cc(CC#N)cc(OC)c1OC` yielded an activation of 2.82%. With `CC(C)NC(C)C` the activation was -1.69%. For `C[C@]12CC[C@H]3[C@@H](CC[C@@]45O[C@H]4C(O)=C(C#N)C[C@]35C)[C@H]1CC[C@H]2O`, the Potency was 21.7 µM (active). For `CC1(C)CC/C(=C/c2ccc(Cl)cc2)C1(O)Cn1cncn1` (configuration not stated), the activation was 2.51%.
